# Assay results as given in PubChem BioAssay AID488794 (Sanford-Burnham Center for Chemical Genomics, 2010).
# The campaign covered roughly 1,000 compounds. About 550 (55%) were called active. Rule as the data show it: active = inhibition above about 50%; inactive = the rest. So high a share suggests a set chosen from earlier hits. A selection follows.
# Assay: yeast-expressed human NALP3 blockade, retest – luminescence, single concentration, confirmation (AID 488794)
# Details: yeast expressing human NALP3, luminescence read-out; at 10 µM; stronger effect = higher value
row,SMILES,inhibition
1,Cc1cc2ccccn2c1C(C[N+](=O)[O-])c1c(F)cccc1Cl (centres undefined),23.2% (inactive)
2,O=C1/C(=C\c2ccc3c(c2)OCO3)N2CCC1CC2,35% (inactive)
3,Cc1ccc(-c2nc3ccccc3c(=O)n2-c2ccc(Br)cn2)cc1,45.7% (inactive)
4,CCCCCCCCCCCCn1ccc(=N)cc1,82.8% (active)
